# Measured values reported in PubChem BioAssay.
# A number with no mark means an inactive call.
# Assay: CREB reporter modulators without forskolin, primary screen, cell-based, PC12, CRE-LacZ reporter, unstimulated (AID 1145)
# Conditions: no forskolin, luminescence, 4.5 h, higher = more signal, called active from +8 up or from −8 down
row,Compound,z-score
1,COCC(=C=CC[C@H](O)c1cccc(OCCO)c1)CCO,0.0281
2,C=CCC(OC(C)=O)[C@@H]1[C@@H](N(Cc2ccc(-c3cccc(C(F)(F)F)c3)o2)C(=O)c2cccc3ccccc23)c2cc(OCCCO)ccc2N1C(=O)Cc1ccc2ccccc2c1 (some centres undefined),0.307
3,COCCOC(=O)N1C(=O)[C@@]2(c3ccccc31)[C@H](C(=O)N1CCCCCCC1)[C@H]1C(=O)O[C@H](c3ccccc3)[C@H](c3ccccc3)N1[C@@H]2c1ccc(OCCO)cc1,-1.29

# Assay: CREB reporter modulators under forskolin, primary screen, cell-based, PC12, CRE-LacZ reporter, forskolin-stimulated (AID 1146);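 further: PC12 cells with 6xCRE LacZ reporter stimulated by forskolin 10 µM; beta-galactosidase reporter signal reflecting CREB driven transcription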
# Conditions: luminescence, 4.5 h, higher = more signal, called active from +8 up or from −8 down
row,Compound,z-score
1,COC(=O)[C@@]1(Cc2ccc(OC)cc2)[C@H]2c3cc(C(=O)N4CCCC4)n(Cc4nc5ccccc5[nH]4)c3C[C@H]2CN1C(=O)c1ccccc1,0.147
2,COc1ccc(NC(=O)O[C@H]2[C@H](OC(=O)c3cc4ccccc4[nH]3)[C@@H](OC(=O)c3cc4ccccc4[nH]3)[C@@H](OC)O[C@@H]2CO)cc1,-1.1
3,C=C(CCCC)C(=O)CC[C@@H](OC(C)=O)c1ccc(CO)o1,0.516
4,O=C1[C@H]2C=C(I)[C@H](C[C@@H]2OCCCCO)[C@@]12CO2,1.6
5,COCCCNC(=O)[C@@]1(Cc2ccccc2)N=C(c2ccc(OCCCO)cc2)O[C@H]1c1ccccc1CN=[N+]=[N-],-0.929
6,CN(C)CCCCCCNC(=O)[C@@H]1C[C@@H]2C(=O)N3CCC[C@H]3C(=O)N2[C@@H]1c1ccc(O)cc1,-0.439
7,COc1ccc([C@H]2C[C@H]3C(Br)=C[C@@]2(CO)C(=O)[C@]32CO2)cc1,1.6
8,C=CCNC(=O)[C@@H]1[C@H]2C(=O)O[C@H](c3ccccc3)[C@H](c3ccccc3)N2[C@H](c2ccc(OCCO)cc2)[C@@]12C(=O)N(C(=O)OCCOC)c1ccc(C#CCNC(N)=O)cc12,-0.419
9,CS(=O)(=O)CCOC(=O)C1=CC(CCCO)=CC(c2ccc(CN3CCCC3)cc2)N(Cc2cccc(OC(F)(F)F)c2)C=C1C(=O)OCCS(C)(=O)=O (centres undefined),-0.0478
10,COCCOC(=O)N1C(=O)[C@@]2(c3cc(C#CC4(O)CCCCCC4)ccc31)[C@H](C(=O)Nc1nc3ccccc3s1)[C@H]1C(=O)O[C@H](c3ccccc3)[C@H](c3ccccc3)N1[C@@H]2c1ccc(OCCO)cc1,1.65
11,[N-]=[N+]=Nc1ccccc1C[C@]1(C(=O)NCC(O)CO)N=C(c2ccc(OCCCO)cc2)O[C@H]1c1ccccc1 (some centres undefined),-1.55
12,[N-]=[N+]=NCc1ccccc1C[C@@]1(C(=O)NCC(O)CO)N=C(c2ccc(OCCCO)cc2)O[C@@H]1c1ccccc1 (some centres undefined),0.617
13,C=CCN1C(=O)[C@]2(O[C@H](CCO)[C@@H]([Si](C)(C)c3ccc(OC)cc3)[C@@H]2C)c2cc(N(C=O)c3ccccc3)ccc21,-3.14
14,Cc1ccc(S(=O)(=O)N2C[C@@H](C(=O)O)[C@H](Sc3ccccc3)C[C@H]2c2ccccc2)cc1,-0.356
15,COC(=O)[C@]1(Cc2ccccc2)N=C(c2ccc(OCCCO)cc2)O[C@@H]1c1ccccc1N=[N+]=[N-],-1.47
16,C=CC[C@]1(C(N)=O)N=C(c2ccc(OCCCO)cc2)O[C@H]1c1ccccc1,-0.806
17,[N-]=[N+]=Nc1ccccc1[C@H]1OC(c2ccc(OCCCO)cc2)=N[C@@]1(Cc1ccccc1)C(=O)N1CCOCC1,-1.62
18,O=C1NC(=O)C2C1C=CC(C(O)c1ccc(-c3ccccc3)s1)N2Nc1ccc(Cl)cc1Cl (centres undefined),-0.128

row,Compound,z-score
1,NCCCCCNC(=O)[C@H]1C[C@H]2C(=O)N3CCC[C@H]3C(=O)N2[C@H]1c1ccc(O)cc1,0.165
2,CC(=O)n1cc(C(O)C2C=CC3C(=O)NC(=O)C3N2Nc2ccccn2)c2ccccc21 (centres undefined),0.593
3,CO[C@H]1O[C@H](CO)[C@@H](OC(=O)Nc2cccc(F)c2)[C@H](OC(=O)Nc2ccccc2)[C@H]1OC(=O)Nc1ccccc1,-1.22
4,CO[C@H]1O[C@H](CO)[C@@H](OC(=O)Nc2ccccc2-c2ccccc2)[C@H](OC(=O)Nc2ccccc2-c2ccccc2)[C@@H]1OC(=O)Nc1ccccc1-c1ccccc1,0.0225
5,O=C(NCc1ccccc1)[C@@H]1c2ccccc2C(=O)N(C2Cc3ccccc3C2)[C@H]1c1ccc(CO)cc1,0.134
6,O=C1C2C=CC(C(O)c3ccc(-c4ccccc4)s3)N(Nc3ccccc3)C2C(=O)N1c1ccccc1 (centres undefined),0.117
7,Cc1c(NC(=O)/C(C#N)=C/c2cccc([N+](=O)[O-])c2)c(=O)n(-c2ccccc2)n1C,-1.47
8,O=C1C2C=CC(C(O)c3c(F)cccc3Cl)N(Nc3ccccc3F)C2C(=O)N1c1ccccc1 (centres undefined),-0.0389
9,NCCCCCCNC(=O)[C@H]1C[C@H]2C(=O)N[C@@H](Cc3ccccc3)C(=O)N2[C@H]1c1cccc(OCCO)c1,-0.711
10,CN(C)CCCC[C@@H]1NC(=O)[C@H]2C[C@@H](C(=O)NCCCCCN)[C@@H](c3cccc(OCCO)c3)N2C1=O,0.421
11,O=C(NCCN1CCOCC1)[C@@H]1c2ccccc2C(=O)N(Cc2cc(C(F)(F)F)cc(C(F)(F)F)c2)[C@H]1c1ccc(CO)cc1,-0.713
12,COc1ccc([Si](C)(C)[C@@H]2[C@@H](CC(=O)N3Cc4ccccc4C[C@H]3CO)O[C@]3(C(=O)N(Cc4cccc(N5CCC5=O)c4)c4ccccc43)[C@H]2C)cc1,1.34
13,CN1C(=O)C2C=CC(C(O)c3c(F)cccc3Cl)N(NC(=O)OC(C)(C)C)C2C1=O (centres undefined),0.947
14,O=C1OCCC/C=C\[C@H]2OC34C=CCN(c5ccc6ccccc6c5)C(=O)[C@H]3N(CCCCCO)C(=O)[C@@H]4C12 (some centres undefined),0.106
15,COc1ccc([Si](C)(C)[C@H]2[C@H](CC(=O)N3CCC[C@H]3CO)O[C@@]3(C(=O)N(Cc4cccc(N5CCOC5=O)c4)c4ccccc43)[C@@H]2C)cc1,-0.135
16,COCC(=C=CC[C@H](O)c1cccc(OCCO)c1)CCO,0.324
17,C=CCC(OC(C)=O)[C@@H]1[C@@H](N(Cc2ccc(-c3cccc(C(F)(F)F)c3)o2)C(=O)c2cccc3ccccc23)c2cc(OCCCO)ccc2N1C(=O)Cc1ccc2ccccc2c1 (some centres undefined),0.848
18,COCCOC(=O)N1C(=O)[C@@]2(c3ccccc31)[C@H](C(=O)N1CCCCCCC1)[C@H]1C(=O)O[C@H](c3ccccc3)[C@H](c3ccccc3)N1[C@@H]2c1ccc(OCCO)cc1,-0.791
